Screening data: PubChem, several laboratories
A selection: hits, their analogues and other compounds. The true share with any hit is near 0.5%.
Tat transport = inhibitors of E. coli Tat protein transport | E. coli MC4100 TorA-mCherry Tat export, fluorescence | inhibition, % at 10 µM | 340,000 tested, 0.036% active;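 active means mean replicate inhibition at least 50% and at least half of replicates individually reaching 50%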;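 further: exported cargo escapes ClpAP degradation while cytoplasmic cargo is degraded and loses fluorescence; 0% = median of neutral control wells and 100% = median of NaSCN control wells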
phage Ecoli inh = E. coli growth loss with phage present | growth absorbance | inhibition, % at 11.9 µM | 360,000 tested, 0.26% active | AID 651602; in the data active means inhibition above about 11%
E coli growth-1 = blocks Escherichia coli growth; OD600 absorbance (test concentration not listed); AID 1053175; 330,000 tested, 0.21% active; OD600, 23 h; stronger effect = lower value;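 active means OD600 absorbance below the run mean of sample wells minus 3.6 SD, in any replicate, cut at about 0.56 in these data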
E coli growth-2 = counter-screen for AddAB inhibitors: E. coli growth inhibition; E. coli V3065 growth, OD600 absorbance, 18 h; inhibition, % at 11.9 µM; 330,000 tested, 0.27% active;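 active means inhibition above the campaign's mean inhibition across all tested compounds plus 3 SD, cut at about 9.9% in these data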;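 further: uninfected addAB+ strain grown without phage in ampicillin broth; 0% = DMSO wells and 100% = ciprofloxacin 0.95 µg/ml wells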
AddAB inh = less growth of phage-infected E. coli with AddAB. inhibition, % at 11.9 µM. AID 435030. E. coli expressing H. pylori AddAB, absorbance growth. 330,000 tested, 0.29% active; in the data active means inhibition above about 12%;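 further: 0% = vehicle wells of infected cells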
RecBCD conf = growth loss of phage-infected V66 E. coli, RecBCD confirmation screen. shares compounds with phage Ecoli inh. E. coli V66 + T4 2- phage, growth OD. inhibition, % at 11.9 µM. 890 tested, 45% active. AID 651982;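 active means mean inhibition over triplicates exceeding the hit threshold derived in the original primary screen, cut at about 11% in these data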
Ecoli viability = bacterial viability inhibition counter-screen for RecBCD. E. coli viability, absorbance (OD) growth. shares compounds with phage Ecoli inh. inhibition, % at 11.9 µM. 890 tested, 29% active. AID 651983; in the data active means inhibition above about 20%;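 further: E. coli strain V66 grown with compound alone and no phage infection; 0% = bacteria with DMSO vehicle only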
AddAB counter = growth loss of phage-infected AddAB E. coli, RecBCD counter-screen; shares compounds with phage Ecoli inh; E. coli expressing H. pylori AddAB + T4 phage, OD growth; gene 2 mutant T4, recBCD-deleted host; inhibition, % at 11.9 µM; 890 tested, 45% active; AID 651984;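 active means mean inhibition above the solvent-only control wells' mean plus 3 SD, cut at about 22% in these data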;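 further: higher means less bacterial growth from phage killing when AddAB is blocked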
* = called active by the depositor; nt = no result shown.

SMILES	Tat transport	phage Ecoli inh	E coli growth-1	E coli growth-2	AddAB inh	RecBCD conf	Ecoli viability	AddAB counter
CCC(=O)NC(c1cccs1)c1cc(Cl)c2ccccc2c1O (stereo not drawn)	1	2	0.69	1	4	nt	nt	nt
CCSCCc1nnc(NC(=O)Nc2cccc(C(F)(F)F)c2)s1	-8	11*	0.69	5	5	4	7	5
CCc1ccc(/C=C/C(=O)c2cc(Br)ccc(=O)c2O)cc1	-5	14*	0.69	3	3	10	12	-1
CCN(C(C)=O)c1cnc(C=NNC(N)=S)c2ccccc12	-19	20*	nt	nt	nt	15*	17	32*
O=C(C=Cc1cccc([N+](=O)[O-])c1)c1ccc([N+](=O)[O-])o1	nt	nt	0.57	nt	nt	nt	nt	nt
O=C(N/N=C/c1ccccc1)c1ccc2c(c1)OCO2	5	2	nt	1	5	nt	nt	nt
O=C(O)COc1ccccc1C(Nc1cccnc1)c1cc(Cl)c2cccnc2c1O (stereo not drawn)	11	nt	0.65	nt	nt	nt	nt	nt
CC(C)NC(=O)N(C)CC1Oc2ccc(NC(=O)C3CC3)cc2C(=O)N(C(C)CO)CC1C (stereo not drawn)	nt	nt	0.65	nt	nt	nt	nt	nt
Oc1cccc2cc(Nc3ccccc3)cnc12	nt	23*	nt	nt	nt	16*	19	25*
CCN(CC)c1ccc(C(NC(=O)C(C)C)c2ccc3cccnc3c2O)cc1 (stereo not drawn)	nt	21*	nt	nt	nt	8	9	16
Cc1cc(=O)[nH]c(N=N/C(=N/Nc2ccc(O)cc2)c2ccccc2)n1	-1	21*	nt	8	6	19*	17	79*
S=C(Nc1ccc(Br)cc1)NC1CCCCC1	0	12*	0.67	6	8	3	5	5
CC(=O)NC(C)c1cc(Cl)c2cccnc2c1O (stereo not drawn)	-6	0	0.63	-9	-7	nt	nt	nt
COC(=O)Cn1ccnc1[N+](=O)[O-]	nt	16*	nt	nt	nt	5	5	90*
CCCC(=O)Nc1cc(=O)n(C)c(=O)n1C	4	53*	0.67	1	2	1	1	0
CCCCOC1NC(=O)NC(=O)C1(F)C(=O)OCC (stereo not drawn)	nt	6	nt	nt	nt	nt	nt	nt
CC(=O)N1N=C(c2cccc([N+](=O)[O-])c2)OC1c1ccc(Br)cc1 (stereo not drawn)	16	1	0.65	1	-1	nt	nt	nt
Cc1ccc(NC(=S)Nc2ccc(OC(F)F)c(Cl)c2)cc1F	6	11*	0.63	1	2	6	7	5
O=C(Nc1ccccc1)Nc1cccc(C(F)(F)F)c1	1	11*	0.62	7	9	6	6	7
O=[N+]([O-])c1cc([N+](=O)[O-])c(Oc2c(Cl)cccc2Cl)cc1NN1CCCCC1	1	13*	0.71	0	4	-3	-4	-1
Cc1ccc2ccc3cccnc3c2n1	9	-1	nt	-3	-2	nt	nt	nt
Cc1cccc(/C=C/C(=O)c2cc(Br)ccc(=O)c2O)c1	-1	17*	0.67	6	8	6	7	5
O=C(O)c1c[nH]c2c([N+](=O)[O-])cccc2c1=O	-21	11*	0.53	nt	nt	7	7	19
O=C(CN1C(=O)COc2ccccc21)Nc1ccccc1F	22	14*	0.69	1	0	-3	-3	-3
Cc1ccccc1SCC(=O)NN=Cc1ccc(F)cc1	nt	nt	0.68	nt	nt	nt	nt	nt
SMILES	Tat transport	phage Ecoli inh	E coli growth-1	E coli growth-2	AddAB inh	RecBCD conf	Ecoli viability	AddAB counter
CCN1C(=O)C2C(c3ccc(-c4cc(C(C)=O)cs4)cc3)N[C@@](Cc3ccccc3)(C(=O)OC)C2C1=O (stereo partly drawn)	nt	nt	0.65	nt	nt	nt	nt	nt
FC(F)(F)c1nnc(Nc2ccc(Cl)cc2)s1	-6	7	0.52	5	6	nt	nt	nt
Cn1ccsc1=NC(=O)c1ccc([N+](=O)[O-])o1	12	100*	0.062*	99*	99*	99*	101*	101*
COc1ccc(OC)c(C(=O)Cn2nnc(-c3ccc(N4CCOCC4)cc3)n2)c1	-5	12*	0.75	0	0	-1	-2	3
Oc1ccc(C=NNC(=S)Nc2cccnc2)nc1	1	21*	nt	nt	nt	19*	21*	36*
O=C(COc1ccccc1)N/N=C/c1ccc([N+](=O)[O-])o1	-1	12*	nt	9.8*	10	8	7	31*
COC(=O)NN=Cc1ccc([N+](=O)[O-])s1	nt	nt	0.62	nt	nt	nt	nt	nt
O=C(Nc1nnc(-c2ccccn2)o1)c1cccc(Cl)c1	-6	-6	0.57	-7	0	nt	nt	nt
CCC(=O)NC(c1cc(Cl)c2cccnc2c1O)C1CC1 (stereo not drawn)	5	14*	0.68	11*	8	3	5	7
O=C(N/N=C/c1ccc(O)cc1O)c1ccc(NC(=O)C2CCCCC2)cc1	-15	23*	nt	29*	24*	14*	18	18
Cc1ccc(C=NNC(=O)CSc2nnc(-c3ccc(Cl)cc3)n2-c2ccc(Cl)cc2)o1	nt	nt	0.69	nt	nt	nt	nt	nt
Cn1c(SCC(=O)NN=Cc2cc([N+](=O)[O-])ccc2O)nnc1-c1ccccc1	nt	nt	0.63	nt	nt	nt	nt	nt
CC(=NNc1ccc(C(=O)O)cc1)c1ccc(O)c(O)c1O	nt	nt	0.65	nt	nt	nt	nt	nt
CCCCNC(=O)OC1CC2CCN3C(=O)CCCC(C1Cc1ccccc1)C23 (stereo not drawn)	nt	nt	0.66	nt	nt	nt	nt	nt
CCN(CC)c1ccc(C(=C2C=CC(=[N+](CC)CC)C=C2)c2ccccc2)cc1	64*	79*	nt	nt	nt	73*	80*	83*
C=CCn1cc(C(=O)N2CCN(C)CC2)c(=O)c2cc(S(=O)(=O)N3CCCC3)ccc21	-2	22*	0.76	-1	3	-2	-2	-2
CC=CC=CC(=O)Nc1cccc(C2=NOC3(C2)CC(C(N)=O)N(C(=O)c2ccc(Cl)cc2)C3)c1 (stereo not drawn)	nt	nt	0.66	nt	nt	nt	nt	nt
C/C(=N/NC(=O)c1cc2ccccc2cc1O)C1C(=O)c2ccccc2C1=O	7	11*	nt	9	9	5	7	3
O=C1CC(c2nc3ccccc3[nH]2)CN1c1cccc(C(F)(F)F)c1 (stereo not drawn)	7	27*	0.7	0	0	2	1	0
CCOC(=O)c1ccc(NC=CC(=O)C(C)(C)C)cc1	nt	nt	0.72	nt	nt	nt	nt	nt
